Assay results from PubChem BioAssay.

What follows are molecules tested on XIP peptide (Xip251-270) binding (assay: small-molecule binders of XIP peptide, primary screen, biochemical, small-molecule microarray, fluorescence 635/667 nm, 0.1 µg/mL protein (AID 1182)). Settings: fluorescent protein binding, 635 nm, higher = more signal, called active from +8 up or from −8 down.

Composite z-score, inactive:
CC(CCN1CCCCc2nc(C)c(C)cc21)=NOC[C@@H](O)[C@H]1O[C@@H]2OC(C)(C)O[C@@H]2[C@H]1O -0.398
CCCC[C@H]1CN2[C@@H](CC[C@@H](C)[C@@H]2c2ccc(Br)cc2)C(=O)O1 0.977
COC(=O)CC=C[C@@H](C)[C@@H](C=NOC[C@@H](O)COCc1ccco1)NS(=O)(=O)c1ccc(C)cc1 0.133
O=C1CCCC=C1C(O)c1ccc([N+](=O)[O-])cc1 (centres undefined) -0.542
C[C@@H]1CC[C@@H](C(=O)O)N[C@H]1c1cccc(N2CCOCC2)c1 -0.315
CC(C)=CCCC(C)=CCON=C1C[C@@H](O)[C@@H](O)[C@@H]2[C@@H]3C(=O)N(Cc4ccc5c(c4)OCO5)C(=O)[C@@H]3CC[C@@H]12 1.07
CC(C)=NO[C@H](C)c1cn([C@@H]2COC[C@H]2O)nn1 0.496
C[C@@H]1CC[C@H]2C(=O)O[C@@H](CN=[N+]=[N-])CN2[C@H]1c1ccc(Br)cc1 0.223
COc1ccc(OC[C@@H]2CC3[C@@H](c4ccc(Br)cc4)[C@H](C)CC[C@H]3C(=O)O2)cc1 (some centres undefined) -0.0755
CC(=O)OC[C@H]1O[C@H](CC=NO[C@@H](C)c2cn([C@H](CO)Cc3ccccc3)nn2)C=C[C@@H]1OC(C)=O -0.0018
CON=C(C)CCN1CCCc2nc(C)c(C)cc21 -0.0879
O=C1[C@H]2[C@H]3[C@H](O)[C@H](O)CC(=NOC[C@@H](O)COCc4ccco4)[C@@H]3CC[C@H]2C(=O)N1C1CCCCC1 0.288
CC(C)CN1CCc2nc(-c3ccccc3)c3c(c2C1)CO[C@@H](C)C3 0.973
CO[C@@H](C1CCCCC1)[C@@H](C)[C@H](OCc1cccc(Br)c1)[C@@H](C)CO -0.0994
CCCNC(=O)OC[C@H]1O[C@H](CCON=C[C@@H](NS(=O)(=O)c2ccc(C)cc2)[C@H](C)C=CCC(=O)OC)C=C[C@@H]1Oc1ccc(OC)cc1 -0.349
CC(C)CON=C1C[C@@H](O)[C@@H](O)[C@@H]2[C@@H]3C(=O)N([C@@H](C)c4ccccc4)C(=O)[C@@H]3CC[C@@H]12 0.0068
CCOC(=O)CCN1C(=O)[C@H]2[C@H]3[C@H](O)[C@H](O)CC(=NO[C@@H]4O[C@H](CO)[C@@H](O)[C@H](O)[C@H]4O)[C@H]3CC[C@H]2C1=O 0.234
CCN1C(C)=C(C(=O)OC)[C@@H](c2ccccc2)N2C(=O)[C@](O)(C(=O)OC)CC(C(C)=O)=C12 0.181
O=C1CCCC=C1C(O)COCc1ccccc1 (centres undefined) 0.253
CCOC(=O)[C@H](Cc1ccccc1)NC(=O)CCC1CC(OC(=O)NCc2cccc3ccccc23)CC2(CCCC(COC(=O)NCCOc3ccccc3)O2)O1 (some centres undefined) -0.0988
C[C@@H](c1ccccc1)N1C(=O)[C@H]2[C@H]3[C@H](O)[C@H](O)CC(=NNC(=O)OCc4ccccc4)[C@@H]3CC[C@H]2C1=O 0.101
CC(CCN1CCCc2nc(C)c(C)cc21)=NOC[C@@H](C)[C@H](OCc1ccccc1)C(C)C -0.563
CON=C(C)CCN1CCCCc2nc(C)c(C)cc21 0.0459
CCCNC(=O)OC[C@H]1O[C@H](CCON=C2C[C@@H](O)[C@@H](O)[C@@H]3[C@@H]4C(=O)N(CC)C(=O)[C@@H]4CC[C@@H]23)C=C[C@@H]1Oc1ccc(OC)cc1 -0.14
CCOC(=O)[C@H](CC(C)C)NC(=O)CCC1CC(OC(=O)NCc2ccc3c(c2)OCO3)CC2(CCCC(COC(=O)NCCC(C)C)O2)O1 (some centres undefined) 0.554
COC(=O)[C@H](C)NC(=O)CCC1CC(OC(=O)NCCc2ccc(F)cc2)CC2(CCCC(COC(=O)NCCc3ccccc3OC)O2)O1 (some centres undefined) 0.784
CC(CCN1CCCc2nc(C)c(C)cc21)=NO[C@H](C)c1cn([C@@H]2COC[C@H]2O)nn1 -0.0434
CON=C1c2cc(OC)ccc2O[C@H](c2cccc(OC)c2)[C@H]1O 0.906
O=C1C2=CC[C@H]3C(=O)N(Cc4ccccc4)C(=O)[C@H]3[C@H]2[C@H](O)[C@@H]2O[C@H]12 0.409
